Data as given in PubChem BioAssay AID1159580 (chemical genetic matrix, 2015).
Values joined by “and” are separate entries in the source; they are usually repeats but may differ in a detail not shown here. Identical values can stand only once. The campaign covered roughly 5,500 compounds. About 2,000 (36%) were called active. Inconclusive results (about 18%) are left out. Cut-off read from the data, not from the text of the source: active = normalized growth mostly below about 0.91 (no sharp cut-off); inconclusive = no clear call, values can overlap the other calls; inactive = mostly above about 0.92. Some of the results follow.

Assay: chemical genetic growth profiling, strain panel (AID 1159580);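 note: tested at 20 µM; growth read once vehicle control cultures reached saturation at 30 °C; 1 = growth at the plate median or of vehicle wells; lower values mean less growth of the strain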
Settings: S. cerevisiae deletion strains, growth OD
[1] = locus YGR229C, strain SMI1, stronger effect = lower value
[2] = locus YMR307W, strain GAS1, stronger effect = lower value
[3] = locus YNL322C, strain KRE1, stronger effect = lower value

Measured: normalized growth

C=C/C(C)=C/[C@@]1(C)SC(=O)C(C)=C1O
inactive: locus YAL040C, strain CLN3, stronger effect = lower value 0.998 | locus YCL061C, strain MRC1 (second series), stronger effect = lower value 1 | locus YDR150W, strain NUM1, stronger effect = lower value 1.01 | locus YDR363W, strain ESC2, stronger effect = lower value 1.02 | locus YER002W, strain NOP16, stronger effect = lower value 0.986 | locus YGR078C, strain PAC10, stronger effect = lower value 1.01 | [1] 1.01 | locus YJR075W, strain HOC1, stronger effect = lower value 1 | [2] 0.998 | locus YNL175C, strain NOP13, stronger effect = lower value 0.996 | locus YNL197C, strain WHI3, stronger effect = lower value 1 | locus YNL224C, strain SQS1, stronger effect = lower value 1 | [3] 0.999 | locus YOR083W, strain WHI5 (second series), stronger effect = lower value 0.999

C/C1=C/CC(C)(C)/C=C/C/C(C)=C/CC1
0.85 (active) and 1.03 (inactive): locus YHR030C, strain SLT2, stronger effect = lower value
active: locus YDL074C, strain BRE1, stronger effect = lower value 0.769 | locus YDR162C, strain NBP2, stronger effect = lower value 0.611 | [1] 0.389 | locus YLR039C, strain RIC1, stronger effect = lower value 0.651 | [2] 0.536 | locus YOR184W, strain ser1, stronger effect = lower value 0.865 | locus YPL055C, strain LGE1, stronger effect = lower value 0.76
inactive: locus YAL021C, strain ccr4, stronger effect = lower value 1.04 | locus YAL026C, strain drs2, stronger effect = lower value 0.983 | locus YAL030W, strain snc1, stronger effect = lower value 0.99 | locus YBL061C, strain skt5, stronger effect = lower value 0.985 | locus YBR009C, strain hhf1, stronger effect = lower value 0.983 | locus YBR021W, strain FUR4, stronger effect = lower value 0.95 | locus YBR023C, strain chs3, stronger effect = lower value 0.99 | locus YBR171W, strain sec66, stronger effect = lower value 0.953 | locus YBR229C, strain ROT2, stronger effect = lower value 1.03 | locus YBR231C, strain swc5, stronger effect = lower value 0.977 | locus YBR279W, strain paf1, stronger effect = lower value 0.999 | locus YCL011C, strain gbp2, stronger effect = lower value 1.02 | locus YCL016C, strain dcc1, stronger effect = lower value 1.01 | locus YCL029C, strain bik1, stronger effect = lower value 1.03 | locus YCL061C, strain MRC1, stronger effect = lower value 0.988 | locus YCL069W, strain vba3, stronger effect = lower value 0.991 | locus YCR088W, strain abp1, stronger effect = lower value 0.981 | locus YDL005C, strain med2, stronger effect = lower value 0.966 | locus YDL035C, strain GPR1, stronger effect = lower value 0.91 | locus YDL040C, strain nat1, stronger effect = lower value 0.987 | locus YDL101C, strain DUN1, stronger effect = lower value 1.01 | locus YDL185W, strain tfp1, stronger effect = lower value 1 | locus YDL192W, strain arf1, stronger effect = lower value 0.988 | locus YDR001C, strain nth1, stronger effect = lower value 0.985 | locus YDR069C, strain doa4, stronger effect = lower value 0.989 | locus YDR101C, strain arx1, stronger effect = lower value 0.991 | locus YDR137W, strain rgp1, stronger effect = lower value 0.973 | locus YDR159W, strain sac3, stronger effect = lower value 0.975 | locus YDR195W, strain ref2 0.951 | locus YDR297W, strain sur2, stronger effect = lower value 0.988 | locus YDR318W, strain mcm21, stronger effect = lower value 1.01 | locus YDR334W, strain swr1, stronger effect = lower value 0.981 | locus YDR335W, strain msn5, stronger effect = lower value 0.998 | locus YDR388W, stronger effect = lower value 0.998 | locus YDR392W, strain spt3, stronger effect = lower value 0.961 | locus YDR502C, strain sam2, stronger effect = lower value 0.983 | locus YEL003W, strain gim4, stronger effect = lower value 0.983 | locus YEL037C, strain rad23, stronger effect = lower value 0.984 | locus YEL061C, strain CIN8 (second series), stronger effect = lower value 0.982 | locus YEL061C, strain CIN8, stronger effect = lower value 0.988 | locus YER015W, strain faa2, stronger effect = lower value 1 | locus YER016W, strain bim1, stronger effect = lower value 0.987 | locus YER110C, stronger effect = lower value 1.01 | locus YER111C, strain swi4, stronger effect = lower value 0.968 | locus YER155C, strain BEM2 (second series), stronger effect = lower value 1.01 | locus YER155C, strain BEM2, stronger effect = lower value 1 | locus YER167W, strain BCK2, stronger effect = lower value 0.98 | locus YFR010W, strain ubp6, stronger effect = lower value 0.978 | locus YGL078C, strain dbp3, stronger effect = lower value 0.985 | locus YGL086W, strain mad1, stronger effect = lower value 1 | locus YGL167C, strain pmr1, stronger effect = lower value 0.977 | locus YGL173C, strain kem1, stronger effect = lower value 0.96 | locus YGL227W, strain vid30, stronger effect = lower value 0.978 | locus YGL240W, strain doc1, stronger effect = lower value 0.956 | locus YGL248W, strain PDE1, stronger effect = lower value 1.01 | locus YGL253W, strain hxk2, stronger effect = lower value 0.957 | locus YGR135W, strain pre9, stronger effect = lower value 0.967 | locus YGR252W, strain gcn5, stronger effect = lower value 1.01 | locus YHR013C, strain ard1, stronger effect = lower value 1 | locus YHR027C, strain rpn1, stronger effect = lower value 0.97 | locus YHR079C, strain IRE1 (second series), stronger effect = lower value 1.01 | locus YHR079C, strain IRE1, stronger effect = lower value 1.02 | locus YHR094C, strain hxt1, stronger effect = lower value 1.01 | locus YHR129C, strain ARP1, stronger effect = lower value 1.01 | locus YHR142W, strain chs7, stronger effect = lower value 1 | locus YHR200W, strain rpn10, stronger effect = lower value 1.01 | locus YIL066C, strain RNR3, stronger effect = lower value 1.01 | locus YIL073C, strain SPO22, stronger effect = lower value 0.95 | locus YIL125W, strain kgd1, stronger effect = lower value 0.991 | locus YIR030C, strain dcg1, stronger effect = lower value 1 | locus YJL092W, strain hpr5, stronger effect = lower value 0.988 | locus YJL095W, strain BCK1 (second series), stronger effect = lower value 1 | locus YJL095W, strain BCK1, stronger effect = lower value 0.831 and 1.06 | locus YJL115W, strain asf1, stronger effect = lower value 0.988 | locus YJL129C, strain trk1, stronger effect = lower value 0.981 | locus YJL134W, strain LCB3, stronger effect = lower value 1 | locus YJL154C, strain vps35, stronger effect = lower value 0.981 | locus YJL164C, strain tpk1, stronger effect = lower value 1.01 | locus YJL166W, strain qcr8, stronger effect = lower value 0.985 | locus YJL168C, strain set2, stronger effect = lower value 1.02 | locus YJL187C, strain SWE1 (second series), stronger effect = lower value 0.976 | locus YJR043C, strain POL32, stronger effect = lower value 0.964 | locus YJR066W, strain TOR1, stronger effect = lower value 0.986 | locus YKL009W, strain mrt4, stronger effect = lower value 0.962 | locus YKL068W, stronger effect = lower value 0.991 | locus YKL085W, strain MDH1 (second series), stronger effect = lower value 0.963 | locus YKL085W, strain MDH1, stronger effect = lower value 0.963 | locus YKL160W, strain elf1, stronger effect = lower value 1.02 | locus YKR001C, strain vps1, stronger effect = lower value 0.98 | locus YKR026C, strain gcn3, stronger effect = lower value 0.983 | locus YKR091W, strain srl3, stronger effect = lower value 0.987 | locus YLL001W, strain dnm1, stronger effect = lower value 1 | locus YLL026W, stronger effect = lower value 0.99 | locus YLL041C, strain sdh2, stronger effect = lower value 0.998 | locus YLR027C, strain aat2, stronger effect = lower value 1.01 | locus YLR058C, strain SHM2, stronger effect = lower value 1.01 | locus YLR102C, strain apc9, stronger effect = lower value 1.01 | locus YLR113W, strain HOG1, stronger effect = lower value 1.02 | locus YLR221C, strain rsa3, stronger effect = lower value 0.961 | locus YLR258W, strain gsy2, stronger effect = lower value 0.998 | locus YLR262C, strain YPT6 (second series), stronger effect = lower value 0.994 | locus YLR262C, strain YPT6, stronger effect = lower value 0.789 | locus YLR268W, strain sec22, stronger effect = lower value 1 | locus YLR320W, strain mms22, stronger effect = lower value 0.968 | locus YLR330W, strain CHS5, stronger effect = lower value 0.974 | locus YLR342W, strain FKS1 (second series), stronger effect = lower value 0.986 | locus YLR342W, strain FKS1, stronger effect = lower value 0.989 | locus YLR357W, strain rsc2, stronger effect = lower value 0.968 | locus YLR370C, strain arc18, stronger effect = lower value 1.01 | locus YLR371W, strain rom2, stronger effect = lower value 0.998 | locus YLR384C, strain iki3, stronger effect = lower value 0.984 | locus YLR418C, strain cdc73, stronger effect = lower value 0.929 | locus YML016C, strain PPZ1, stronger effect = lower value 1.04 | locus YML032C, strain rad52, stronger effect = lower value 0.99 | locus YML120C, strain ndi1, stronger effect = lower value 1 | locus YML124C, strain tub3, stronger effect = lower value 1.01 | locus YMR058W, strain fet3, stronger effect = lower value 0.992 | locus YMR078C, strain ctf18, stronger effect = lower value 1.01 | locus YMR125W, strain sto1, stronger effect = lower value 1.01 | locus YMR129W, stronger effect = lower value 0.992 | locus YMR205C, strain PFK2, stronger effect = lower value 0.994 | locus YMR223W, strain ubp8, stronger effect = lower value 1 | locus YMR231W, strain pep5, stronger effect = lower value 0.966 | locus YNL067W, strain RPL9B, stronger effect = lower value 0.869 | locus YNL071W, strain lat1, stronger effect = lower value 0.998 | locus YNL183C, strain NPR1, stronger effect = lower value 0.995 | locus YNL209W, strain ssb2, stronger effect = lower value 1 | locus YNL233W, strain BNI4, stronger effect = lower value 0.96 | locus YNL250W, strain rad50, stronger effect = lower value 0.973 | locus YNL271C, strain bni1, stronger effect = lower value 0.998 | locus YNL298W, strain CLA4, stronger effect = lower value 0.989 | locus YNL307C, strain MCK1, stronger effect = lower value 1.02 | locus YNL322C, strain KRE1 (second series), stronger effect = lower value 0.979 | [3] 0.973 | locus YNR049C, strain mso1, stronger effect = lower value 0.976 | locus YNR052C, strain pop2, stronger effect = lower value 0.964 | locus YOL006C, strain TOP1, stronger effect = lower value 0.917 | locus YOL012C, strain htz1 1.09 | locus YOL147C, strain pex11, stronger effect = lower value 1.02 | locus YOR001W, strain rrp6, stronger effect = lower value 0.944 | locus YOR061W, strain CKA2, stronger effect = lower value 1.03 | locus YOR069W, strain VPS5, stronger effect = lower value 1.02 | locus YOR070C, strain gyp1, stronger effect = lower value 0.983 | locus YOR080W, strain dia2, stronger effect = lower value 0.969 | locus YOR083W, strain WHI5, stronger effect = lower value 1.02 | locus YOR106W, strain vam3, stronger effect = lower value 0.995 | locus YOR136W, strain idh2, stronger effect = lower value 0.995 | locus YOR144C, strain elg1, stronger effect = lower value 1.01 | locus YOR231W, strain MKK1, stronger effect = lower value 1.02 | locus YOR265W, strain rbl2, stronger effect = lower value 0.997 | locus YOR270C, strain vph1, stronger effect = lower value 0.932 | locus YOR290C, strain snf2, stronger effect = lower value 0.995 | locus YOR316C, strain cot1, stronger effect = lower value 1.01 | locus YPL051W, strain arl3, stronger effect = lower value 0.991 | locus YPL078C, strain atp4, stronger effect = lower value 1.01 | locus YPL106C, strain sse1, stronger effect = lower value 1.03 | locus YPL240C, strain hsp82, stronger effect = lower value 1.02 | locus YPL241C, strain CIN2, stronger effect = lower value 1.02 | locus YPL256C, strain CLN2, stronger effect = lower value 1.06 | locus YPR119W, strain clb2, stronger effect = lower value 1.01 | locus YPR141C, strain kar3, stronger effect = lower value 1 | locus YPR163C, strain tif3, stronger effect = lower value 1.01 | locus YPR167C, strain met16, stronger effect = lower value 1.01 | strain wtn01, stronger effect = lower value 0.993
